# Measurements reported in PubChem BioAssay (NCI).
# This is part of a sample that, as a whole, favours compounds with a hit. Of some 83,000 tested, about 20% had one in any assay.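 In brief: 96-well plates, 48 h treatment, single concentration, percent growth endpoint.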 Unmarked numbers belong to inactive results. The source made the active and inactive calls. Rule for the calls: active = growth percent below 10; inactive = the rest.
# How the values were obtained:
# Assay in all cases: NCI-60 one-dose screen, 48 h (100 = growth as untreated, 0 = no growth, -100 = all killed)
# Settings in all cases: 10 µM
# [1] = test system: SK-MEL-2 melanoma
# [2] = test system: EKVX NSCLC
# [3] = test system: SN12C renal
# [4] = test system: UO-31 renal
# [5] = test system: ACHN renal
# [6] = test system: CAKI-1 renal
# [7] = test system: A498 renal
# [8] = test system: CCRF-CEM leukemia
# [9] = test system: MOLT-4 leukemia
# [10] = test system: SR leukemia
# [11] = test system: RPMI-8226 leukemia
# [12] = test system: OVCAR-8 ovarian
# [13] = test system: OVCAR-5 ovarian
# [14] = test system: OVCAR-4 ovarian
# [15] = test system: SK-OV-3 ovarian
# [16] = test system: IGROV1 ovarian
# [17] = test system: OVCAR-3 ovarian
# [18] = test system: HS 578T breast
# [19] = test system: NCI/ADR-RES ovarian
# [20] = test system: TK-10 renal
Structure (SMILES),growth [1],growth [2] [%],growth [3],growth [4],growth [5],growth [6],growth [7],growth [8],growth [9],growth [10],growth [11],growth [12],growth [13],growth [14] [%],growth [15],growth [16],growth [17],growth [18] [%],growth [19],growth [20] [%]
COc1cc(/C=C2\CCCC3=C2NC(N)=NC3c2cc(OC)c(OC)c(OC)c2)cc(OC)c1OC (stereo not drawn),-0.813% (active),56,-5.19% (active),34.3%,-37.9% (active),-4.06% (active),0.45% (active),2.89% (active),-3.56% (active),1.07% (active),-15.4% (active),-35.8% (active),6.85% (active),27,7.16% (active),-19.4% (active),-17.7% (active),37,3.96% (active),–
NC1=NC(c2ccc(Cl)cc2)C2=C(N1)/C(=C/c1ccc(Cl)cc1)CCC2 (stereo not drawn),94.7%,93.7,84.8%,67.8%,95.6%,90.8%,54.7%,72.2%,64.9%,–,-12.4% (active),41.2%,112%,76.1,80.6%,85.2%,39.1%,100,92.9%,–
COc1ccc(/C=C2\CCCC3=C2NC(N)=NC3c2ccc(OC)c(OC)c2)cc1OC (stereo not drawn),56.8%,82.7,57.4%,63%,27.3%,–,91.3%,15.3%,53.1%,28.1%,15.2%,10.6%,74.4%,53.4,44.1%,57.1%,10.8%,87.9,25.1%,–
COc1cc(/C=C2\CCCC3C2=Nc2ccccc2NC3c2cc(OC)c(OC)c(OC)c2)cc(OC)c1OC (stereo not drawn),17.9%,59.8,-4.27% (active),5.57% (active),-23% (active),6.51% (active),-22.4% (active),4.32% (active),0.606% (active),2.76% (active),-10.9% (active),18.7%,16.5%,33.5,45.4%,-21% (active),-7.11% (active),53.2,5.96% (active),–
COc1ccc(C2CC(c3cc(OC)c(OC)c(OC)c3)=NN2)cc1 (stereo not drawn),87.6%,91.2,94.5%,62.7%,99%,69%,87.4%,57.3%,73.4%,-35.1% (active),-8.7% (active),100%,97.9%,84.9,81.5%,62.6%,–,104,68.3%,–
NS(=O)(=O)c1ccc(N2N=C(c3ccccc3)CCC2=O)cc1,107%,130,101%,104%,114%,–,83%,108%,93.2%,66.5%,94.5%,98%,112%,95.8,113%,105%,158%,113,98%,–
O=C(N/N=C/c1ccc(Cl)cc1)c1ccccc1Nc1cccc(C(F)(F)F)c1,70.6%,66.6,91.3%,40.8%,102%,86%,-13.2% (active),69.7%,74.2%,45.7%,82%,80.3%,96.9%,74.8,84.9%,59.3%,60.3%,61.7,88.8%,–
COC(=O)CC[C@@H](C)[C@H]1CC[C@H]2[C@@H]3CC[C@@H]4C[C@H](O)CC[C@]4(C)[C@H]3C[C@H](O)[C@]12C,87.7%,103,97.8%,–,99.1%,89.8%,119%,–,76.4%,–,68.4%,103%,109%,110,111%,–,102%,–,106%,92.7
CCN(CC)CCOC(=O)c1cc(OCc2ccccc2)c(OCc2ccccc2)c(OCc2ccccc2)c1,78.5%,47.7,–,50.7%,71.9%,50.4%,68.8%,37%,8.5% (active),1.2% (active),32.9%,56.3%,83.3%,75.5,100%,42.6%,64.9%,66.3,52.5%,78.3
OCCn1cccn1,118%,105,104%,–,103%,86.4%,94.2%,99.7%,95.7%,101%,98.2%,116%,107%,117,104%,–,104%,111,97.5%,107
Cc1cc(SC#N)cc(C(C)(C)C)c1O,82.2%,102,–,93.6%,101%,96.4%,86.1%,86.4%,66.9%,86%,96.6%,99.9%,88.4%,96.1,93.1%,100%,95%,110,104%,108
OC(CCN1CCCC1)(c1ccccc1)C1CCCCC1 (stereo not drawn),111%,97.5,95.9%,–,94.7%,95.7%,116%,98.2%,109%,123%,114%,104%,–,104,120%,–,105%,103,105%,108
Cc1ccc(NC(=S)NNC(=S)Nc2ccc(C)cc2)cc1,66.1%,92.7,68.1%,–,77.1%,67.8%,73.4%,43.9%,45.3%,27.4%,–,76%,89.1%,106,59.7%,–,–,78.4,31.7%,86.7
CCCCN1C(=O)CC(SC2CC(=O)N(CCCC)C2=O)C1=O (stereo not drawn),99.7%,98.5,102%,–,99%,88.6%,99.6%,97.1%,103%,–,100%,108%,108%,109,111%,–,106%,103,111%,103
O=C(O)Cc1ccc(O)c(O)c1,109%,89.4,99.4%,–,108%,99.5%,–,-24.1% (active),98.6%,–,92.4%,104%,96.2%,109,99.3%,–,108%,90,–,112
Cc1ccc(C2NC(=S)N3C(c4ccc(C)cc4)NC(=S)N23)cc1 (stereo not drawn),-32.9% (active),43.1,52.5%,12.7%,63.4%,–,49.6%,12.3%,24.8%,–,6.55% (active),35.7%,81.6%,117,49%,–,-20% (active),26.4,19%,–
COc1cccc(N=Nc2cccc(OC)c2)c1,94.4%,83.5,–,88.2%,93%,94.2%,86.4%,90.8%,79.5%,92.8%,87%,96.2%,90.6%,104,84.6%,89.6%,102%,79.8,105%,95.9
c1ccc2c(c1)Cc1ccccc1N2CCN1CCCCC1,97%,101,–,83.8%,89.6%,90.7%,107%,98.7%,83.3%,94.1%,87.2%,91.2%,96.6%,95.2,88.8%,83.5%,108%,113,–,104
